A selection: hits, their analogues and other compounds. The true share with any hit is near 3.5%.
mHTT CaM bind = mutant huntingtin-calmodulin interaction inhibitors – biochemical, AlphaScreen, primary screen. P42858. AlphaScreen His-mHTT/GST-CaM binding, luminescence. inhibition, % at 15 µM. 3.6% of 190,000 active;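 further: 0% = both proteins with DMSO and 100% = one protein alone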
Target sequence (P42858 whole entry, looked up, stated change not applied): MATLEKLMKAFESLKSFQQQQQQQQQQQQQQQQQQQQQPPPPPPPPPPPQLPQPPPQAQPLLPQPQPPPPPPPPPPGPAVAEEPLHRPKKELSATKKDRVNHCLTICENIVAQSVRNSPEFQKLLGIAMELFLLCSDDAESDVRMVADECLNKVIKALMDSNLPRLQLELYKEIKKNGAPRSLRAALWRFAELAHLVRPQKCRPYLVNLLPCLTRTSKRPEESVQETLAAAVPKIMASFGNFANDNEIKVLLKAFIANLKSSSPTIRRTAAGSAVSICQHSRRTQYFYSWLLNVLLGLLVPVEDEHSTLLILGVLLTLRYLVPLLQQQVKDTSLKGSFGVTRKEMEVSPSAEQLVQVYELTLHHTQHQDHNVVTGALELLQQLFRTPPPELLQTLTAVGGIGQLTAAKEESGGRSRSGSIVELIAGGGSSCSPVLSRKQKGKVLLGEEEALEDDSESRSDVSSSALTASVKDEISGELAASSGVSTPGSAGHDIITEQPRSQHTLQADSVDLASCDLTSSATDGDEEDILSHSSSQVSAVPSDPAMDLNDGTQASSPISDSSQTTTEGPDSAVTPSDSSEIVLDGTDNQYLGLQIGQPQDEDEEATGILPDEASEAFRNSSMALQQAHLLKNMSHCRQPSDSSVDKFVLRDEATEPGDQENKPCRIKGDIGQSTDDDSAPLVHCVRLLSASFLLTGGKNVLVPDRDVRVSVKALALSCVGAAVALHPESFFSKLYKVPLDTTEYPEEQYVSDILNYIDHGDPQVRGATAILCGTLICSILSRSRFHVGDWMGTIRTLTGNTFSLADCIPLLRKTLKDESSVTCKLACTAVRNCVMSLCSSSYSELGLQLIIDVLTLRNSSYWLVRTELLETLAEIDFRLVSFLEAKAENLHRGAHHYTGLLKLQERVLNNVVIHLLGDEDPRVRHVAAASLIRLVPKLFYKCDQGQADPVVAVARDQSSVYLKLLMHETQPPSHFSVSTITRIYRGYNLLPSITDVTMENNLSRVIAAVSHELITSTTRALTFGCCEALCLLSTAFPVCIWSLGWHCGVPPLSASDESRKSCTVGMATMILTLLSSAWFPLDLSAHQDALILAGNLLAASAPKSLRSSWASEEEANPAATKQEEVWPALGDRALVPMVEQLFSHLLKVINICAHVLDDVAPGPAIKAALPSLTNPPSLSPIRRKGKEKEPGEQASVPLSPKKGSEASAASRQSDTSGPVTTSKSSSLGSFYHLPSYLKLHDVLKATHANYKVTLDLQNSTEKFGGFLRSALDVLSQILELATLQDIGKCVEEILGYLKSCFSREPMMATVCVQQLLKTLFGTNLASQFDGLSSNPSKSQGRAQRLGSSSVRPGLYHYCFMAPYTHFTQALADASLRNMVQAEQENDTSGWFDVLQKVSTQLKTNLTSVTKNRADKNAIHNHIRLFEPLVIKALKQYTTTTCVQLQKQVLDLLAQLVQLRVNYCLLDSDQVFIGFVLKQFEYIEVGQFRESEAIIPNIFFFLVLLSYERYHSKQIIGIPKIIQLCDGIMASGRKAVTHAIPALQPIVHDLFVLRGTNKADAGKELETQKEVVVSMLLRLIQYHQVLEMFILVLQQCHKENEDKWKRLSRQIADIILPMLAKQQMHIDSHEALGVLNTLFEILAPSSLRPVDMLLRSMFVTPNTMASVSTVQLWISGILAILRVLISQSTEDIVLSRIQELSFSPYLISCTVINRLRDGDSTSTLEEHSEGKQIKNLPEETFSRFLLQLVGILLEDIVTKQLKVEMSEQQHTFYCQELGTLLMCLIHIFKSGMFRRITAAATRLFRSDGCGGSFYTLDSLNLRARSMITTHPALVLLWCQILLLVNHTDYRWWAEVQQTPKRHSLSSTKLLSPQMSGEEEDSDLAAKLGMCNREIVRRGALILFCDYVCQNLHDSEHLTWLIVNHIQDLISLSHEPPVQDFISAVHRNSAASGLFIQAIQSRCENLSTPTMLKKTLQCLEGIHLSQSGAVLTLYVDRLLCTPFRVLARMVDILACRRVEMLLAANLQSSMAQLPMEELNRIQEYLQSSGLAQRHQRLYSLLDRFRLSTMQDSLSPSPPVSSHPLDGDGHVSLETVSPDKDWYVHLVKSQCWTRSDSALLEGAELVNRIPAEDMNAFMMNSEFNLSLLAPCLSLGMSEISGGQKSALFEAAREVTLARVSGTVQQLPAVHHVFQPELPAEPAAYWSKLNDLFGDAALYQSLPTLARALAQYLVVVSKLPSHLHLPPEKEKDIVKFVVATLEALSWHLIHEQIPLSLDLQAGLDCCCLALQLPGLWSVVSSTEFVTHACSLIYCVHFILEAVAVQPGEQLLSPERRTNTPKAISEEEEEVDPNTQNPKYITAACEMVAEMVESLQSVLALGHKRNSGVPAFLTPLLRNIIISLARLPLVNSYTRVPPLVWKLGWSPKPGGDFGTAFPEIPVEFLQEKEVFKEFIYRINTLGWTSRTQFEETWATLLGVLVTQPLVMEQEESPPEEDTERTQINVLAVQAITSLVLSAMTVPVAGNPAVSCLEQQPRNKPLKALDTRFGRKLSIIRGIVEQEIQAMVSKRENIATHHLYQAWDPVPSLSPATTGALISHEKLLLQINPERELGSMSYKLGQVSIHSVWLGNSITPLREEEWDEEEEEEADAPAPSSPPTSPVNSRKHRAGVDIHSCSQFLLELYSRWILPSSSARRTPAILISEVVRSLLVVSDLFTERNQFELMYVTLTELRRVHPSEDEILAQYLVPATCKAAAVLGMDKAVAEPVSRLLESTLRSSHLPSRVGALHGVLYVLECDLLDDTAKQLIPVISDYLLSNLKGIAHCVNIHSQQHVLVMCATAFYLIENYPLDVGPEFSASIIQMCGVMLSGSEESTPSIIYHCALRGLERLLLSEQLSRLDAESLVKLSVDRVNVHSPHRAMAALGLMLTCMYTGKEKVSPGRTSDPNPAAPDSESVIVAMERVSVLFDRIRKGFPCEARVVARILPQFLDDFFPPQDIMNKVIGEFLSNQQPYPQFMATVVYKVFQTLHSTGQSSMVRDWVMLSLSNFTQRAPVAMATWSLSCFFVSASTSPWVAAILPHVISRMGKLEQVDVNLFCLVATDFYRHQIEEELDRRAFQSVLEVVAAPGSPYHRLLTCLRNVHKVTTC
Pf apPOL inh = Pf-apPOL inhibitors, biochemical, fluorescence; Plasmodium falciparum apicoplast DNA polymerase (apPOL); inhibition, % at 10 µM; AID 1794808, 2022; 0.25% of 210,000 active; Recombinant Pf-apPOL, molecular beacon fluorescence, 1.5 h
Active calls of the source: *; . = no result shown; + = active, no number. No stated cut-off is given here; in the data, active means inhibition above about 50%; inactive means the rest.

SMILES | mHTT CaM bind | Pf apPOL inh
C=CCOc1ccc(/C=c2\sc3nc(-c4ccccc4C)nn3c2=O)cc1OC | 32.0 | -1.0
CCOc1ccc(NC2=CC(=NS(=O)(=O)c3ccc(OC)cc3)c3ccccc3C2=O)cc1 | 38.0 | -0.5
O=C1Nc2ccc(I)cc2C1=Cc1cc(Br)c(O)c(Br)c1 | . | -123.7
Cc1cc(C2CCCN2C(=O)Nc2ccc(F)cc2F)on1 (centres undefined) | -7.3 | -5.2
COc1ccc(OC)c(N2CCN(Cc3ccccc3F)C(C)C2=O)c1 (centres undefined) | 22.4 | 0.2
Cc1ccsc1C(=O)NC1(c2nc(-c3cccnc3)no2)CCCCC1 | 2.4 | -2.5
CCc1c(C)c(C#N)c2nc3ccccc3n2c1NCCCN1CCOCC1 | -2.0 | 83.3*
Cc1ccc(CNC(=O)c2ccc(N3C(=O)NC4CC3(C)Oc3ccccc34)cc2)cc1 (centres undefined) | 55.0* | -7.8
COc1ccc(C(O)=Cc2nc3cc(Cl)ccc3oc2=O)cc1OC | 17.0 | 8.7
O=C(Nc1cccc(-c2ccc(N3CCOCC3)nn2)c1)c1cc(-c2ccco2)on1 | 55.3* | 41.7
Clc1ccc(C2CC(c3ccc(Br)cc3)Nc3ncnn32)cc1 (centres undefined) | 59.0* | -5.8
Cc1ccc(NC(=O)CN(C)S(=O)(=O)c2ccc3[nH]c4c(c3c2)CCCC4)c(C)c1 | 47.1 | -1.8
Cc1c(Cl)cc(F)cc1S(N)(=O)=O | . | 9.9
COC(=O)c1ccccc1NC(=O)C=NO | . | -4.8
CCN(CC)CCC(c1ccc(N(C)C)cc1)c1c(O)cc(OC)cc1OC (centres undefined) | 69.6* | -5.9
Cc1cc2c(cc(C(=O)NCc3ccccn3)n2CC(C)C)s1 | 69.5* | -12.9
COc1cc(C=NNC(=O)CSCc2c(C)c(C)c(C)c(C)c2C)cc(OC)c1OC | . | -10.8
Cc1ccn2c(NC(=O)C(C)C)c(-c3cccc(F)c3)nc2c1 | -1.1 | 5.0
CCOc1ccc(C=C2Oc3c(ccc(O)c3CN3CCOCC3)C2=O)cc1 | -8.0 | -7.5
O=c1[nH]c2ccccc2n1CCCSc1cccs1 | 4.7 | -1.2
CC1CCN(C(=O)C2c3ccccc3CCN2CC(=O)Nc2ccc(Cl)cc2F)CC1 (centres undefined) | 67.8* | -3.3
CCOc1ccc(N(C(C)C(=O)N2CCN(c3ccccc3)CC2)S(C)(=O)=O)cc1 (centres undefined) | 16.0 | -4.1
CCOc1ccc(N2C(=O)Nc3ccc(Br)cc3C2(O)C(=O)NC(C)C)cc1 (centres undefined) | 7.0 | -7.4
CC(C)C(=O)NC(c1cccc([N+](=O)[O-])c1)c1ccc2cccnc2c1O (centres undefined) | 100.0* | 5.2
CC(C)(C)C(=O)Oc1ccc(C(=O)Nc2ccccc2)cc1 | -8.0 | -11.9
SMILES | mHTT CaM bind | Pf apPOL inh
O=C(Cn1[nH]c2c(cnc3ccc(Cl)cc32)c1=O)Nc1ccc(F)cc1 | 11.6 | -5.1
CC(=O)N(Cc1cc(-c2ccc(C)cc2C)on1)C(C)C | 1.2 | -5.9
CN(C)c1ncncc1N1CCC(C(=O)N2CCCCC2)CC1 | -3.0 | -0.8
O=S(=O)(Nc1ccc2c(c1)oc1ccccc12)c1ccc2ccccc2c1 | 76.7* | .
COc1ccc(C2/C=C\CN(C(=O)c3ccc(C)cc3)[C@@H](C)C(=O)N2Cc2ccc(F)cc2)cc1 (some centres undefined) | 93.3* | -5.6
CCSc1nnc(NC(=O)CSc2nnc(-c3ccco3)c(-c3ccco3)n2)s1 | 81.0* | 3.4
CCc1c(C(=O)N2CCOCC2)c(CC(C)C)nn1-c1ccccc1C | 8.8 | 0.5
Cc1c(CCOC(=O)CC23CC4CC(CC(C4)C2)C3)sc[n+]1CC(=O)c1ccccc1 | 93.8* | -3.6
O=C(Nc1ccccc1[N+](=O)[O-])c1cc(S(=O)(=O)NC2CCCCC2)c(Cl)cc1Cl | 57.5* | -3.8
COCCNC(=O)C1Cc2ccccc2N2CCN(c3ccccc3F)CC12 (centres undefined) | 5.0 | 0.2
CC(=O)N1CCc2ccccc2C1C(=O)N1CCN(c2ccc(C)cc2)CC1 (centres undefined) | 44.0 | -1.4
O=C1C(=O)N(C(c2ccccc2)c2ccc(Cl)cc2)c2ccccc21 (centres undefined) | 93.0* | -1.8
CC[C@H]1C(c2ccccc2)=NN(c2ccccc2)[C@@H]1CO | 11.9 | -6.4
COc1cccc(C=C2Oc3c(CN(C)C)c(O)cc(C)c3C2=O)c1OC | 9.8 | -5.6
CN1CCN(c2cccc3c2S(=O)(=O)N[C@H](Cc2ccccc2)CO3)CC1 | -2.7 | -7.8
CCCc1c(C(=O)N2CCN(CC)CC2)cnn1-c1cccc(Cl)c1 | 15.8 | -8.9
Cc1nnsc1C(=O)Nc1ccc(-c2cnco2)cc1 | . | -4.4
COc1ccc(C2/C=C\CN(Cc3ccccc3)[C@@H](C)C(=O)N2Cc2ccc(F)cc2)cc1 (some centres undefined) | 73.4* | 0.9
CCCN(CCO)Cc1ccc(F)cc1 | -6.2 | -3.6
Cn1c(=O)n(C)c2cc(/C=C(\C#N)c3nc4ncc(Br)cc4[nH]3)ccc21 | 10.0 | 6.2
O=[N+]([O-])c1cccc(Nc2nc(-c3ccccn3)cs2)c1 | 48.0 | -2.8
N#Cc1c(N)nc(SCC(=O)c2ccccc2)c(C#N)c1-c1ccc(O)cc1 | 62.0* | -1.6
Cc1cc(N2CCN(C)CC2)nc2ccc(NC(=O)c3cc(-c4ccco4)nc4ccccc34)cc12 | 57.0* | 5.3
Cc1ccc(NC(=O)N2CCn3cccc3C2C(C)C)cc1F (centres undefined) | 7.8 | -4.2
CCCCC(=O)NC(c1ccc(Cl)cc1)c1ccc2cccnc2c1O (centres undefined) | 17.0 | 0.8
SMILES | mHTT CaM bind | Pf apPOL inh
Clc1nc(NCc2ccco2)nc(NC2CCCCC2)n1 | -3.7 | .
N#Cc1ccc(C(=O)Nc2ccc(-c3nc4ccccc4s3)cc2)cc1 | 3.4 | -4.3
CCN(CC)CCC(c1cc(OC)c(OC)c(OC)c1)c1c(OC)cc(OC)c2ccc(=O)oc12 (centres undefined) | 4.2 | -7.7
COc1ccc(/C=C2\CCC(C3CCCC3)C2=O)cc1 (centres undefined) | -19.0 | -1.8
Cc1ccc(-c2csc(/C(C#N)=C/c3ccco3)n2)cc1 | -9.9 | 52.8*
Oc1oc(-c2ccccc2F)nc1C=Nc1cccc(Cl)c1 | 3.0 | 72.5*
Cc1cc(C(=O)Nc2ccc3c(c2)CCC(=O)N3C)no1 | -2.3 | -11.8
Cc1[nH]n(-c2ccccc2)c(=O)c1C=Nc1c(C)[nH]n(-c2ccccc2)c1=O | 8.0 | -2.0
COc1ccc(NC(=O)CN(C)S(=O)(=O)c2ccc3[nH]c4c(c3c2)CCCC4)cc1 | 56.2* | -3.2
Cc1ccc(-c2coc3cc4oc(=O)cc(C)c4cc23)cc1 | -11.0 | -3.2
Oc1oc(-c2ccc(Cl)cc2)nc1C=Nc1ccc(Br)cn1 | -3.0 | -3.7
Cc1cc(/C=N/NC(N)=S)c(C)n1-c1sc2c(c1C#N)CCCC2 | + | .
Cc1cccc(C(=O)N2CCC(=O)N([C@H](COCc3cccc(Cl)c3)Cc3ccccc3)CC2)c1 | 98.8* | 0.7
NNC(=O)CNC(=O)c1ccccc1 | 0.3 | 61.8*
CC(C)C(=O)Nc1ccc(Br)cc1F | -4.2 | 0.4
CSc1ccccc1NC(=O)C(c1ccccc1)c1ccccc1 | -26.4 | -6.8
Cc1ccc2c(C(=O)NCc3ccc(C)o3)cc(NC(=O)C3CCC3)cc2n1 | 63.5* | 12.1
